In PubChem BioAssay:
Where “and” joins values, the source holds several entries; their conditions need not be identical. Equal entries are not always repeated. Calls of active or inactive are those of the source.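 How the source made its calls, unless noted: active means z-score of at least 1.8 in each of two replicates, scored against plate mean and spread of sample wells; inactive means the rest.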

Tested on: not listed separately
Experiment: viability loss with induced miR-34 in A549 – imaging, A549 dox-inducible miR-34, nuclei and caspase counts, primary screen (AID 1347080)
Conditions: A549 miR-34 inducible, Hoechst nuclei count, 48 h; measured here: total cells with miR-34 induction; stronger effect = lower value

| Structure (SMILES) | cell count |
| --- | --- |
| O=C1C(Cl)=C(NCCN2CCOCC2)C(=O)c2ncccc21 | 1390 |
| NC(=O)Nc1sc(-c2ccc(F)cc2)cc1C(N)=O | 1490 and 2380 |
| CCN(c1ccccc1)c1cc(NC)[n+](C)c(C)n1 | 7990 |
| CC(C)[C@H](CO)Nc1nc(Nc2cccc(Cl)c2)c2ncn(C(C)C)c2n1 | 1040 |

Same assay, conditions: A549 miR-34 inducible, Hoechst nuclei count, 48 h; measured here: total cells without miR-34 induction

| Structure (SMILES) | cell count |
| --- | --- |
| O=C1C(Cl)=C(NCCN2CCOCC2)C(=O)c2ncccc21 | 1580 |
| NC(=O)Nc1sc(-c2ccc(F)cc2)cc1C(N)=O | 1580 and 2160 |
| CCN(c1ccccc1)c1cc(NC)[n+](C)c(C)n1 | 7790 |
| CC(C)[C@H](CO)Nc1nc(Nc2cccc(Cl)c2)c2ncn(C(C)C)c2n1 | 1030 |

Target: Mitogen-activated protein kinase 7 (Homo sapiens) (UniProt Q13164)
Experiment: Gal4-ERK5 driven luciferase induction – cell-based, HTS, primary screen (AID 1508626;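 active means luciferase signal above three times the same-plate solvent-only control wells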;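 further: luciferase driven by Gal4-ERK5 fusion binding five Gal4 sites before minimal TATA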)
Conditions: HeLa Gal4-ERK5 transactivation, 18 h, at 5 µM, stronger effect = higher value

Chain of Mitogen-activated protein kinase 7 (Homo sapiens) (Q13164 whole entry, looked up, the tested form may be a part): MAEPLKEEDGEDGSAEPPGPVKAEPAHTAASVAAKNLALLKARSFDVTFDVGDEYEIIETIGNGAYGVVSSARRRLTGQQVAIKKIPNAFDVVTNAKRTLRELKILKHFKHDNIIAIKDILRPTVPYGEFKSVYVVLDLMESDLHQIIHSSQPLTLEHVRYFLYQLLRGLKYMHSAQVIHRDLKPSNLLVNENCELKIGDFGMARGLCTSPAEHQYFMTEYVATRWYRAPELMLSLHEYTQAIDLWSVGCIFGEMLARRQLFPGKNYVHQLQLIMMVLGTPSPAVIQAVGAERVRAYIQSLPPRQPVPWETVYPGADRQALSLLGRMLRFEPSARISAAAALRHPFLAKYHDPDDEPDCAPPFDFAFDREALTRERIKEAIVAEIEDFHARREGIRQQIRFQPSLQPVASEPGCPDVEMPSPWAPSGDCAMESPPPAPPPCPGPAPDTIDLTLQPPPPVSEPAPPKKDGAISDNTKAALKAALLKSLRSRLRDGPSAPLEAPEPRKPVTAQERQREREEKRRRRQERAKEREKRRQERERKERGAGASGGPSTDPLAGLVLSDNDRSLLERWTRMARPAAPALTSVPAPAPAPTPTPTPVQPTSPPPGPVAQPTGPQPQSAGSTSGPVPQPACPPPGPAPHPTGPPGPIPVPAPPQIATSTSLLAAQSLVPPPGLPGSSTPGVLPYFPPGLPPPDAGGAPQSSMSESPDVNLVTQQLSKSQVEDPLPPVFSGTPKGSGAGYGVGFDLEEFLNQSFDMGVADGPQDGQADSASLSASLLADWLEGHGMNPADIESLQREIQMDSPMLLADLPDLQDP

| Structure (SMILES) | luciferase signal |
| --- | --- |
| C=C(C)[C@H]1CC=C(C(=O)O)CC1 | 24 AU (inactive) |
| CC1=C2C(=CO[C@H](C)[C@H]2C)C(=O)C(C(=O)O)=C1O | 52 AU (inactive) |
| NC(Cc1ccc(F)cc1)C(=O)O (stereo unspecified) | 100 AU (inactive) |

Tested on: not listed separately
Experiment: galactose survival enhancers in mitochondrial complex I cybrids – cell-based, galactose medium, ATP luminescence, primary screen (AID 1645843);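 further: positive z means more ATP and so rescue of galactose-driven cybrid death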
Conditions: complex I mutant cybrid cells, 72 h, stronger effect = higher value

| Structure (SMILES) | z-score |
| --- | --- |
| O=C1C(Cl)=C(NCCN2CCOCC2)C(=O)c2ncccc21 | -0.82 (inactive) |
| NC(=O)Nc1sc(-c2ccc(F)cc2)cc1C(N)=O | 0.96 (inactive) |
| CN[C@@H]1[C@@H](O)[C@@H](O[C@@H]2[C@@H](O)[C@H](O[C@H]3O[C@H]([C@@H](C)NC)CC[C@H]3N)[C@@H](N)C[C@H]2N)OC[C@]1(C)O | 0 (inactive) |
| CCN(c1ccccc1)c1cc(NC)[n+](C)c(C)n1 | 0.245 (inactive) |
| CC(C)[C@H](CO)Nc1nc(Nc2cccc(Cl)c2)c2ncn(C(C)C)c2n1 | -0.745 (inactive) |
